Data: PubChem BioAssay (Tox21)
Results filed as inconclusive are left out. Calls of active or inactive are those of the source. Unless noted, the call rests on the fitted dose curve; in most records, active means well fitted curve in the direction sought with a large enough effect in the repeat runs; inconclusive means weak or mixed curves; inactive means no such curve, though single readings can be large; an effect the other way counts as inactive or inconclusive.

Assays:
[1] = target: Thyrotropin-releasing hormone receptor (Homo sapiens) (UniProt P34981); test: qHTS assay to identify small molecule agonists of the thyrotropin-releasing hormone receptor (TRHR) signaling pathway (AID 1346891; calls by dose curve; further: series mostly up to about 58 µM)
Summary of the method: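 Readout was intracellular calcium fluorescence in TRHR-Hek293 cells. Cells were incubated 18 h, dye-loaded 2 h at 37 °C, and treated with compound in agonist mode.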

[2] = Caspase-3/7 induction in HepG2 cells by small molecules, qHTS assay (AID 1346978); further: nearly all actives have a fitted effect of over 15% in size
Summary of the method: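 Wild-type HepG2 cells (2,000/well) were settled 5 h at 37 C, 5% CO2, then exposed to compounds in DMSO for 17 h. Caspase-3/7 activity was read by luminescence 30 min after adding Caspase-Glo 3/7 reagent at room temperature.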

[3] = Caspase-3/7 induction in CHO-K1 cells by small molecules, qHTS cell viability counter screen (AID 1346979); further: nearly all actives have a fitted effect of over 35% in size; further: potency means the concentration at half of the fitted maximal effect
Summary of the method: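 Following a 5hr settling period, CHO-K1 cells at 1,500 per well received DMSO-dissolved compounds. Cell viability was quantified 16hr later by CellTiter-Fluor fluorescence, measured after 1hr with reagent at 37C.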

[4] = Caspase-3/7 induction in CHO-K1 cells by small molecules, qHTS assay (AID 1346980); further: nearly all actives have a fitted effect of over 15% in size
Summary of the method: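 Wild-type cells were seeded at 1,500 per well and settled 5 hr at 37 C, 5% CO2, then exposed to DMSO-dissolved compounds for 17 hr. Caspase-Glo 3/7 reagent was added, and luminescence was read after 30min at room temperature.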

[5] = Caspase-3/7 induction in HepG2 cells by small molecules, qHTS cell viability counter screen (AID 1346981); further: series mostly up to about 92 µM; nearly all actives have a fitted effect of over 30% in size
Summary of the method: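 In this quantitative HTS counter screen, compounds delivered in DMSO were left on unmodified HepG2 cells for 16 hr at 37 C. Viability was then determined fluorometrically with CellTiter-Fluor, in parallel with caspase-3/7 induction in the same wells.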

[6] = target: Nuclear receptor subfamily 1 group I member 2 (Rattus norvegicus) (UniProt Q9R1A7); test: Rat pregnane X receptor (rPXR) activation by small molecules, qHTS assay (AID 1346983); conditions: rPXR luciferase reporter cells, One-Glo luminescence, 24 h; max activation: stronger effect = higher value; further: nearly all actives have a fitted effect of over 20% in size
Summary of the method: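 Cell-based rPXR luciferase reporter assay, 2,000 cells per well, rested 5hr at 37 C before compound addition in DMSO, then 24 hr at 37 C. One-Glo reagent was added and luminescence read after 30 min at room temperature.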

[7] = target: Nuclear receptor subfamily 1 group I member 2 (Homo sapiens) (UniProt O75469); test: CYP3A4 induction through human pregnane X receptor (PXR) by small molecules, qHTS assay (AID 1346984); further: nearly all actives have a fitted effect of over 40% in size; further: potency means the concentration at half of the fitted maximal effect
Summary of the method: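 Induction measured in HepG2-based DPX-2 cells co-expressing human PXR and a CYP3A4 promoter-driven luciferase. After a 24-hour compound exposure, cells received CYP3A4 luciferin substrate at 3uM final for 3 hours, and light output was then recorded.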

[8] = target: Nuclear receptor subfamily 1 group I member 2 (Homo sapiens) (UniProt O75469); test: Human pregnane X receptor (PXR) activation by small molecules, qHTS assay (AID 1346985); further: nearly all actives have a fitted effect of over 40% in size; further: potency means the concentration at half of the fitted maximal effect
Summary of the method: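 DPX-2 cells (HepG2 co-transfected with a PXR response element and a CYP3A4-promoter luciferase construct) were seeded at 2,000 per well, rested 5 hr at 37C, then exposed to DMSO-dissolved compounds for 24 hr. Activation was read as luciferase luminescence.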

[9] = target: Cytochrome P450 2D6 (Homo sapiens) (UniProt P10635); test: Cytochrome P450 Family 2 Subfamily D Member 6 (CYP2D6) small molecule antagonists: luciferase reporter qHTS assay (AID 1671196); further: nearly all actives have a fitted effect of over 50% in size; further: potency means the concentration at half of the fitted maximal effect; on activity change, negative = inhibition: series mostly up to about 120 µM
Summary of the method: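 Test chemicals meet CYP2D6 plus proluciferin substrate (10 min, RT); NADPH regenerating solution then drives turnover for 1 h. Detection reagent halts the reaction; luminescence measured after 20 min.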

[10] = target: Cytochrome P450 2C19 (Homo sapiens) (UniProt P33261); test: Cytochrome P450 Family 2 Subfamily C Member 19 (CYP2C19) small molecule antagonists: luciferase reporter qHTS assay (AID 1671197); further: nearly all actives have a fitted effect of over 65% in size; further: potency means the concentration at half of the fitted maximal effect; on activity change, negative = inhibition: series mostly up to about 120 µM
Summary of the method: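 Light output is proportional to CYP2C19 activity: proluciferin substrate is converted to luciferin, then detected by a luciferin detection reagent that also stops the 1 h, 37C NADPH-driven reaction. Ketoconazole serves as positive control.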

[11] = target: Cytochrome P450 2C9 (Homo sapiens) (UniProt P11712); test: Cytochrome P450 Family 2 Subfamily C Member 9 (CYP2C9) small molecule antagonists: luciferase reporter qHTS assay (AID 1671198); further: nearly all actives have a fitted effect of over 50% in size; further: potency means the concentration at half of the fitted maximal effect; on activity change, negative = inhibition: series mostly up to about 120 µM
Summary of the method: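 CYP2C9 activity was measured with a P450-Glo proluciferin substrate. Enzyme–substrate mix was held with compound for 10 min at room temperature, then NADPH regeneration solution was added for 1 h at 37C. Luciferin product was read as luminescence.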

[12] = target: Cytochrome P450 1A2 (Homo sapiens) (UniProt P05177); test: Cytochrome P450 Family 1 Subfamily A Member 2 (CYP1A2) small molecule antagonists: luciferase reporter qHTS assay (AID 1671199); further: nearly all actives have a fitted effect of over 50% in size; further: potency means the concentration at half of the fitted maximal effect; on activity change, negative = inhibition: series mostly up to about 120 µM
Summary of the method: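 Steps: enzyme-substrate mix dispensed; test compounds and furafylline control pinned in; 10 min room temperature; NADPH regeneration solution added, 1 h; reaction stopped with luciferin detection reagent; luminescence read after 20 min.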

[13] = target: Cytochrome P450 3A4 (Homo sapiens) (UniProt P08684); test: Cytochrome P450 Family 3 Subfamily A Member 4 (CYP3A4) small molecule antagonists: luciferase reporter qHTS assay (AID 1671201); further: nearly all actives have a fitted effect of over 50% in size; further: potency means the concentration at half of the fitted maximal effect; on activity change, negative = inhibition: series mostly up to about 120 µM
Summary of the method: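 CYP3A4 activity was followed with a P450-Glo proluciferin substrate. Test compounds in DMSO were preincubated 10 min; NADPH regeneration then ran 1 h, and light output was read 20 min after detection reagent.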

[14] = target: Nuclear receptor subfamily 1 group I member 2 (Homo sapiens) (UniProt O75469); test: Human pregnane X receptor (PXR) small molecule agonists, qHTS assay (AID 1346982); further: nearly all actives have a fitted effect of over 35% in size; further: potency means the concentration at half of the fitted maximal effect
Summary of the method: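 Reporter HepG2 cells expressing PXR-Luc are cultured in charcoal-stripped FBS (5%), treated with compounds for 24 hr at 37 C, and assayed by ONE-Glo luminescence after 30 min at room temperature.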

[15] = target: Voltage-gated inwardly rectifying potassium channel KCNH2 (Homo sapiens) (UniProt Q12809); test: Human Ether-a-go-go-Related Gene (hERG) channel small molecule antagonists: fluorescence cell-based qHTS assay (AID 1671200); further: nearly all actives have a fitted effect of over 50% in size; further: potency means the concentration at half of the fitted maximal effect;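 on activity change, negative = inhibition: hERG-expressing U2OS cells given a thallium stimulus after FluxOR II dye loading; series mostly up to about 77 µM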
Summary of the method: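 In this thallium-flux screen, overnight-cultured U2OS cells bearing the channel are dye-loaded in darkness for an hour, rested 10 min at room temperature, and then monitored kinetically at 480/540 nm for two minutes post-stimulus.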

[16] = Human pregnane X receptor (PXR) small molecule agonists, qHTS cell viability counter screen (AID 1346977); further: nearly all actives have a fitted effect of over 50% in size
Summary of the method: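 In each well, the PXR reporter HepG2 line was checked for viability: CellTiter-Fluor reagent added 23hr post-dosing, fluorescence read after 1hr incubation at 37C.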
On the % scale 0 is the no-effect control and ±100 the full control effect.

Cytochrome P450 1A2 (Homo sapiens), sequence (P05177 whole entry, looked up): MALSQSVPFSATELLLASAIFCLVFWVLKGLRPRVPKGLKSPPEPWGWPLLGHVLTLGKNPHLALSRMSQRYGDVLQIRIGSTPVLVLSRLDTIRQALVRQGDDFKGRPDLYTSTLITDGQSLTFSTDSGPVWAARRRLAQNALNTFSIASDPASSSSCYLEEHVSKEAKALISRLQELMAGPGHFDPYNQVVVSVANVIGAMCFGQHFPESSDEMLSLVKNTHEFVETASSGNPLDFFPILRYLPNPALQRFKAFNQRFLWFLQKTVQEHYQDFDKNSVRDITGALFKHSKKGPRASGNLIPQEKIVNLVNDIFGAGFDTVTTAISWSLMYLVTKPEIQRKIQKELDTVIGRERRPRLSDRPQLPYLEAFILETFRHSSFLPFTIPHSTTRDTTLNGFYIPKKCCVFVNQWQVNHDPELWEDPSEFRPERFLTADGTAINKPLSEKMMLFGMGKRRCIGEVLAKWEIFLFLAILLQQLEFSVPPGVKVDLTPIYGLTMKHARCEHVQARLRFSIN
Cytochrome P450 2D6 (Homo sapiens), sequence (P10635 whole entry, looked up): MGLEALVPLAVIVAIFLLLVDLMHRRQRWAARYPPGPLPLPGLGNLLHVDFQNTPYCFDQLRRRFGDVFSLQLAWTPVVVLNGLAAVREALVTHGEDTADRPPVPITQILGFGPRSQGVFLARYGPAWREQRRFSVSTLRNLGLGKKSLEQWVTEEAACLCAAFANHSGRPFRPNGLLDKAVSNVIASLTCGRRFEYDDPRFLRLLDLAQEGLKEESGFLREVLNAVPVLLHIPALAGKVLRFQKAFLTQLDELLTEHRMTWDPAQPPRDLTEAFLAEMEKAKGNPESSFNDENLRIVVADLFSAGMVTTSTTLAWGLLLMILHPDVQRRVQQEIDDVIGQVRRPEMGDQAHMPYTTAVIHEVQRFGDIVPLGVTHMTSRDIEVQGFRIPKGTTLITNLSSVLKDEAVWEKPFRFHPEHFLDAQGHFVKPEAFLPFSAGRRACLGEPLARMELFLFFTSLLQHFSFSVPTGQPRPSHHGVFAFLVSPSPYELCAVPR
Thyrotropin-releasing hormone receptor (Homo sapiens), sequence (P34981 whole entry, looked up): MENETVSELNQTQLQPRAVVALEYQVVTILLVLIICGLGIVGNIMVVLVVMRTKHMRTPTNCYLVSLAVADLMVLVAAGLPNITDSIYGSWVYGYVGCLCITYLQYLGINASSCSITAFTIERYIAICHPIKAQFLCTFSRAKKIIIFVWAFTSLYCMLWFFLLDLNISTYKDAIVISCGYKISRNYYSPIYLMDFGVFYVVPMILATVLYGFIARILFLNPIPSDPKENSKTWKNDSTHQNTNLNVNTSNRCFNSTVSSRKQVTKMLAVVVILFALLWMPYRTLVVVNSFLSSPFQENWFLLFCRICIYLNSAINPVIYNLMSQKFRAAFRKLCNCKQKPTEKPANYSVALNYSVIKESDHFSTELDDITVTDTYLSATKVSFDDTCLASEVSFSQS
Cytochrome P450 2C19 (Homo sapiens), sequence (P33261 whole entry, looked up): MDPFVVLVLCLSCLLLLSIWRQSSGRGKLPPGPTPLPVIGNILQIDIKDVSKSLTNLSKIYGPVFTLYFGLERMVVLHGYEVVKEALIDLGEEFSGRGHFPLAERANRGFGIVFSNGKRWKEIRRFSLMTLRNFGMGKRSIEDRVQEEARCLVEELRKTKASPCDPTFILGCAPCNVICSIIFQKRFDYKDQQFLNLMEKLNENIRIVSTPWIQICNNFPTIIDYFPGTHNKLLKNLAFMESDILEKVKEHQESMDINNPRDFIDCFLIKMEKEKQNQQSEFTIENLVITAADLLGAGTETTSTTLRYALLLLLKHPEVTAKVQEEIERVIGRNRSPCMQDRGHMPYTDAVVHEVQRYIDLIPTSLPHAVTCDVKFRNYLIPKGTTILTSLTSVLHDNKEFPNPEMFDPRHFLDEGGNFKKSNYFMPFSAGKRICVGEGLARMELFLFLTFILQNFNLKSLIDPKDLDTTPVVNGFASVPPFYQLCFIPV
Nuclear receptor subfamily 1 group I member 2 (Homo sapiens), sequence (O75469 whole entry, looked up): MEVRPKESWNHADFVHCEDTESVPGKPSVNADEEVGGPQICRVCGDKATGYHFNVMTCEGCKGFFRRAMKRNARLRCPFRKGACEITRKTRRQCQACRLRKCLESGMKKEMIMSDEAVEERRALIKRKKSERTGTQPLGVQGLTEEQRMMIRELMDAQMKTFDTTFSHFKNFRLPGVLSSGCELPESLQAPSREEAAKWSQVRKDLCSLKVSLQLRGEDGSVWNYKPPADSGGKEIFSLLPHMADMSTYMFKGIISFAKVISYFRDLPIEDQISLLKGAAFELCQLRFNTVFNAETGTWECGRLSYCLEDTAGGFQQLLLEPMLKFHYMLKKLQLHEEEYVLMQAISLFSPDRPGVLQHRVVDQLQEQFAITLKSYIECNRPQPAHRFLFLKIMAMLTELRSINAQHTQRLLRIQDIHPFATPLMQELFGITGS
Nuclear receptor subfamily 1 group I member 2 (Rattus norvegicus), sequence (Q9R1A7 whole entry, looked up): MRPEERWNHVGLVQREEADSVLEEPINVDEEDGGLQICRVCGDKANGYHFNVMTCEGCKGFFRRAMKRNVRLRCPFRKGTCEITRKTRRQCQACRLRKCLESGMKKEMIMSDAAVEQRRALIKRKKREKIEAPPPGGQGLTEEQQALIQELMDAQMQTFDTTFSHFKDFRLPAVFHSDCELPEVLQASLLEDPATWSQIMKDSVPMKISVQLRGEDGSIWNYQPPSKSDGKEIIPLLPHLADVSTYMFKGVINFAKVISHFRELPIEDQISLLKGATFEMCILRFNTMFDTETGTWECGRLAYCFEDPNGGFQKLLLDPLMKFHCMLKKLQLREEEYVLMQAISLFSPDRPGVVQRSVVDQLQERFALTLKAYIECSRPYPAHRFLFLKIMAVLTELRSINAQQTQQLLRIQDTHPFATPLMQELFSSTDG
Cytochrome P450 2C9 (Homo sapiens), sequence (P11712 whole entry, looked up): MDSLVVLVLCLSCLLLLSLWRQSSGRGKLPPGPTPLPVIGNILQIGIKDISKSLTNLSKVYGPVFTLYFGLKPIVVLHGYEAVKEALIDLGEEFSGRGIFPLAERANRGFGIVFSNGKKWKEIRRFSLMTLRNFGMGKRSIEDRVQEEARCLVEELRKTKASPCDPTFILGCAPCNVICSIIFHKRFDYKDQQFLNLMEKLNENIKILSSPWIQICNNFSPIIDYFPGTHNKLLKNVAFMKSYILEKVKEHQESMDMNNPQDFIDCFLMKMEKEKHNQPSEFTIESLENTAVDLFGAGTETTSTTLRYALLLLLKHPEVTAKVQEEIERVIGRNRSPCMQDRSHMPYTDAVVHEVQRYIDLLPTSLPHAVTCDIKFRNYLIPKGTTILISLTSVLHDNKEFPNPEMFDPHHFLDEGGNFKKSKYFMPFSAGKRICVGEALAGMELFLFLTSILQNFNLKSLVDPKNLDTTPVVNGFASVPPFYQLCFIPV
Cytochrome P450 3A4 (Homo sapiens), sequence (P08684 whole entry, looked up): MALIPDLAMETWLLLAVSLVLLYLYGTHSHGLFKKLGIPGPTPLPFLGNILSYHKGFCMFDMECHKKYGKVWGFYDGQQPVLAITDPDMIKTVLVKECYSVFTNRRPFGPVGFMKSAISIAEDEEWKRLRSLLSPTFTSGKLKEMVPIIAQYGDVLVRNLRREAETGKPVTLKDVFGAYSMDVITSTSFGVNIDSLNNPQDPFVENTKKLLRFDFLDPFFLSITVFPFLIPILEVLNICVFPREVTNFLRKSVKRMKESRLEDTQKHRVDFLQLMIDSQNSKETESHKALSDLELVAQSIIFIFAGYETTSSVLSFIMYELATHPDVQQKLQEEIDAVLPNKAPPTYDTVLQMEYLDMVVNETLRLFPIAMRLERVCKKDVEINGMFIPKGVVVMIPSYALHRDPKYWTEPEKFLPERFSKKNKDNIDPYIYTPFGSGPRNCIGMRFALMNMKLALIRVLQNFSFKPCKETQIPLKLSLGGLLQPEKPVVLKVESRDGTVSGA
Voltage-gated inwardly rectifying potassium channel KCNH2 (Homo sapiens), sequence (Q12809 whole entry, looked up): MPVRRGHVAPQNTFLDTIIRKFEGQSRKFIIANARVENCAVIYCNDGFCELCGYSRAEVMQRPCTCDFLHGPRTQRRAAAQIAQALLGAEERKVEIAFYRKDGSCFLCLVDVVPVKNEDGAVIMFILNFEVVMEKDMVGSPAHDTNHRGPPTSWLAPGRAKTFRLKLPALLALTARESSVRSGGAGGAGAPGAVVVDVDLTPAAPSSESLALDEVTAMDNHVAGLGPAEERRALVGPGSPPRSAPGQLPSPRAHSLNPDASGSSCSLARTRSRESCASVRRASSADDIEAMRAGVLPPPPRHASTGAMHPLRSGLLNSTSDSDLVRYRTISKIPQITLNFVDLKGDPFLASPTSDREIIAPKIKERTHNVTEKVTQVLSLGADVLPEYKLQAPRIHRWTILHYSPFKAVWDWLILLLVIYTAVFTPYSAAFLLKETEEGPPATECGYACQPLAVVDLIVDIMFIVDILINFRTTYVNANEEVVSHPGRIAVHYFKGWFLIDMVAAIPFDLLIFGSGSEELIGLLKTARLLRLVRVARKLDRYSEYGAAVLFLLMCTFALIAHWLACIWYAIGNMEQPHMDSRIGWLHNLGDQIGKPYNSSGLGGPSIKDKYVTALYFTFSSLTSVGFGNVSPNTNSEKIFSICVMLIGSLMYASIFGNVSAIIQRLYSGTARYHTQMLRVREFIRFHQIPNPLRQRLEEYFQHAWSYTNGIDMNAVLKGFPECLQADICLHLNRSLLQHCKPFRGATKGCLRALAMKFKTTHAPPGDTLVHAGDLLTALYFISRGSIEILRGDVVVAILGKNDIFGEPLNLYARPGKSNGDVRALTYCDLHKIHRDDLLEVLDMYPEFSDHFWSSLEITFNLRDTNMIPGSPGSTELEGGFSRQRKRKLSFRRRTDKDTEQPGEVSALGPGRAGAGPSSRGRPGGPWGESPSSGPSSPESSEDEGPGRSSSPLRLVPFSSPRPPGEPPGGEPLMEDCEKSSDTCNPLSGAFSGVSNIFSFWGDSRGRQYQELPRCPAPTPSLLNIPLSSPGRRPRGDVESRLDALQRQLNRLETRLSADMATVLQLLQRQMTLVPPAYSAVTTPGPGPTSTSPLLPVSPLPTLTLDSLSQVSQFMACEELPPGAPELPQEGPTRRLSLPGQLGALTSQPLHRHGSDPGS

CCN(CCCc1ccccc1)CCCc1ccccc1
inactive: Potency [1] | Potency [2] | Potency [3] | outcome [4] | Potency [5] | max activation [6] -0.276% | Potency [7] | Potency [8] | Potency [11] | Potency [13]
active: Potency [9] 0.871 µM | Potency [10] 6.92 µM | Potency [12] 7.23 µM

CCC(=O)c1ccc2c(c1)N(CCCN(C)C)c1ccccc1S2
inactive: Potency [1] | Potency [2] | Potency [3] | outcome [4] | Potency [14] | Potency [11] | Potency [13]
active: Potency [9] 1.1 µM | Potency [10] 11 µM | Potency [12] 1.82 µM | Potency [15] 9.52 µM

CCc1cc(Cl)c(OC)c(C(=O)NC[C@@H]2CCCN2CC)c1O
active: Potency [14] 7.5 µM | Potency [7] 15.8 µM | Potency [8] 25.1 µM | Potency [9] 0.617 µM | Potency [12] 12.9 µM | Potency [15] 6.74 µM
inactive: Potency [16] | Potency [2] | Potency [3] | outcome [4] | Potency [5] | max activation [6] -0.901% | Potency [10] | Potency [11] | Potency [13]

CN(C)CC[C@@H](c1ccc(Cl)cc1)c1ccccn1
inactive: Potency [1] | Potency [2] | Potency [3] | outcome [4] | Potency [5]

CCCNC(C)C(=O)Nc1c(C)csc1C(=O)OC (configuration not stated)
inactive: Potency [16] | Potency [2] | Potency [3] | outcome [4] | Potency [5] | Potency [14] | max activation [6] -1.55% | Potency [7] | Potency [8] | Potency [9] | Potency [10] | Potency [11] | Potency [15] | Potency [13]

NC(Cc1ccc(F)cc1)C(=O)O (configuration not stated)
inactive: activation [1] 0.148% [at 5.23 µM] | caspase activation [2] 0.163% [at 8.39 µM] | caspase-3/7 activation [4] 2.35% [at 8.39 µM] | activity change, negative = cytotoxicity [5] -1.98% [at 8.39 µM]

Cc1c(N)cccc1N
active: Potency [9] 72.6 µM | Potency [11] 64.7 µM | Potency [12] 23 µM | Potency [13] 6.47 µM
inactive: Potency [1] | Potency [16] | Potency [3] | outcome [4] | Potency [5] | Potency [15]

CN(CCCN1c2ccccc2CCc2ccccc21)CC(=O)c1ccc(Cl)cc1
active: Potency [14] 18.8 µM | Potency [7] 25.1 µM | Potency [8] 22.4 µM | Potency [9] 7.76 µM | Potency [10] 3.47 µM | Potency [11] 15.5 µM | Potency [12] 11 µM
inactive: Potency [1] | Potency [2] | outcome [4] | Potency [5]

Cc1ccc([N+](=O)[O-])c(N)c1
active: Potency [14] 66.9 µM | Potency [10] 38.9 µM | Potency [12] 24.6 µM
inactive: Potency [1] | Potency [2] | outcome [4] | Potency [9] | Potency [11] | Potency [15] | Potency [13]

O=C(O)CN(CCN(CC(=O)O)CC(=O)O)CCN(CC(=O)O)CC(=O)O
active: Potency [3] 13 µM
inactive: activation [1] -0.051% [at 11.8 µM] | caspase activation [2] 0.916% [at 19 µM] | caspase-3/7 activation [4] 5.14% [at 19 µM] | activation [14] 8.36% [at 19 µM] | activity change, negative = inhibition [9] -5.69% [at 23.6 µM] | activity change, negative = inhibition [10] 49.7% [at 23.6 µM] | Potency [11] | Potency [12] | activity change, negative = inhibition [15] 6.28% [at 15.8 µM] | activity change, negative = inhibition [13] 10.1% [at 23.6 µM]

CCc1nnc(NS(=O)(=O)c2ccc(N)cc2)s1
inactive: Potency [16] | Potency [2] | Potency [3] | outcome [4] | Potency [5] | Potency [14] | max activation [6] -2.73% | Potency [7] | Potency [8] | Potency [9] | Potency [10] | Potency [12] | Potency [15]

CC(C)CC(=O)OCc1ccccc1
inactive: Potency [1] | Potency [2] | Potency [3] | outcome [4] | Potency [5] | Potency [9] | Potency [10] | Potency [11] | Potency [12] | Potency [15] | Potency [13]

CCCCNC(=S)NCCCC
inactive: Potency [1] | Potency [2] | Potency [5] | Potency [15]
active: Potency [14] 34.4 µM | Potency [9] 1.42 µM | Potency [10] 79.6 µM | Potency [12] 44.8 µM | Potency [13] 31.7 µM

CCCCCCCCCC#N
inactive: Potency [1] | Potency [2] | Potency [3] | outcome [4] | Potency [5] | Potency [9] | Potency [10] | Potency [11] | Potency [15] | Potency [13]

NC(=O)NS(=O)(=O)c1ccc(Cl)cc1
inactive: Potency [1] | Potency [2] | outcome [4] | Potency [5] | Potency [14] | Potency [9] | Potency [10] | Potency [11] | Potency [12] | Potency [15] | Potency [13]

C/C(=N\O)[C@@H](C)NCC(C)(C)CN[C@H](C)/C(C)=N/O
inactive: Potency [1] | Potency [2] | Potency [3] | outcome [4] | Potency [5] | Potency [14] | Potency [10] | Potency [11] | Potency [12] | Potency [15]

Cc1cc2nc(N)sc2cc1C
inactive: Potency [16] | Potency [2] | Potency [3] | outcome [4] | Potency [5] | Potency [15]
active: Potency [14] 27.6 µM | Potency [9] 32 µM | Potency [10] 28.5 µM | Potency [11] 35.9 µM | Potency [12] 1.14 µM | Potency [13] 25.4 µM

O=C(O)[C@@H]1CSCN1
inactive: Potency [2] | Potency [3] | outcome [4] | Potency [5] | Potency [14] | max activation [6] 0.44% | Potency [7] | Potency [8] | Potency [10] | Potency [12] | Potency [15] | Potency [13]
